Screening results from PubChem BioAssay.
Shown are actives, neighbours in structure and some others; about 12% of the full set was active somewhere.
Sfp PPTase inh: blocks B. subtilis Sfp PPTase activity; AID 1490; Biochemical Sfp PPTase activity, qHTS; Potency, µM, inactives show largest response in the series, negative = inhibition, usual class: inhibitors; actives 3.5% (n = 310,000); Q9F4F7;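 also: the enzyme is Sfp with the accession as filed and its product quenches rhodamine fluorescence; 0% = enzyme reaction without inhibitor and -100% = no enzyme wells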
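Buffer: 50 mM Hepes-Na pH 7.6, 10 mM MgCl2, 0.01% Nonidet P-40, 0.01% BSA. Enzyme 15 nM, pre-exposed to compound 15 min; substrates then added and fluorescence change tracked over 30 min.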
HP1b binding inh: HP1-beta chromodomain-methylated histone interaction inhibition | P83916 | AlphaScreen HP1-beta / biotin-H3K9me3 peptide binding | Potency, µM (series often up to 114 µM), inactives show top-dose activity change, negative = inhibition, most hits filed as inhibitors | actives 0.56% (n = 390,000) | AID 540317; also: nearly all actives have a fitted effect of over 70% in size
Target sequence (P83916 whole entry, looked up): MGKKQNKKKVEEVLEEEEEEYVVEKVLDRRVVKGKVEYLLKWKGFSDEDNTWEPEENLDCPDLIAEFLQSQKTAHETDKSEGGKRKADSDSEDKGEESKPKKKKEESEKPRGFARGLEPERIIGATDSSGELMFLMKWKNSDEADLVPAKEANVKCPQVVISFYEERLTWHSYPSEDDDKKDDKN
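AlphaScreen: HP1-beta (50 nM) preformed 30 min with biotin-H3(1-18)K9me3 peptide (50 nM) in PBS pH 7.4, 0.01% Tween-20. Compound added for 30 min at RT, then streptavidin donor/nickel chelate acceptor beads (10 ug/mL) for 30 min.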
JMJD2A Tudor: JMJD2A Tudor domain (human) inhibition | AID 504339 | Potency, µM (series often up to 114 µM), for the others: at the highest dose activity change, negative = inhibition, usual class: inhibitors | AlphaScreen JMJD2A-Tudor / H3K4me3 peptide binding | O75164 | actives 4.4% (n = 390,000); also: % is scaled to controls: 0 for no effect and ±100 for the full control effect; nearly all actives have a fitted effect of over 50% in size
BAZ2B inh: BAZ2B (human) inhibition | Q9UIF8 | AlphaScreen BAZ2B-H3K14Ac peptide displacement | Potency, µM (highest dose often 114 µM), inactives show top-dose activity change, negative = inhibition, most hits filed as inhibitors | actives 4.4% (n = 360,000) | AID 504333; also: % is scaled to controls: 0 for no effect and ±100 for the full control effect; nearly all actives have a fitted effect of over 60% in size
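Compounds, titrated to a top concentration of 110 uM, were incubated 30 min at room temperature with preformed BAZ2B/acetyl-K14 H3 peptide complex (50 nM each). Proximity signal was measured by AlphaScreen after 20 min with beads.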
G9a block: G9a (human) methyltransferase inhibition. Q96KQ7. G9a H3K9 monomethylation, AlphaScreen, 2 h. Potency, µM (top dose mostly 102 µM), inactives show at the highest dose activity, negative = inhibition, usual class: inhibitors. actives 8.8% (n = 350,000); also: % is scaled to controls: 0 for no effect and ±100 for the full control effect; nearly all actives have a fitted effect of over 75% in size
Target sequence (Q96KQ7 913-1193 limits assumed): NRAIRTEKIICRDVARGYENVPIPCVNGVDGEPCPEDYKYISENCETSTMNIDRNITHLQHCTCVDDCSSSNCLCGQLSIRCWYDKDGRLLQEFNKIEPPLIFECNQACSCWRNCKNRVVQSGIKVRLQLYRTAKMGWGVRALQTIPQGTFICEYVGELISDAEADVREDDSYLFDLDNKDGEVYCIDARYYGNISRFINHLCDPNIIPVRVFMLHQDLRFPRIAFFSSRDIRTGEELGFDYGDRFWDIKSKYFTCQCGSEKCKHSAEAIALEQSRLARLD
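G9a (20 nM) was preincubated 15 min with compound, then reacted 2 h at room temperature with 500 nM biotin-H3K9 peptide and 20 µM SAM. Monomethyl-H3K9 detected by AlphaScreen using anti-H3K9me1 antibody.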
* marks the source's active call; other numbers are inactive results; ? = inconclusive; . = no result given; [ ] = remark or other dose. Calls follow the shape of the dose curve; as a rule, active = well fitted curve in the direction sought with a large enough effect; inconclusive = small, poorly fitted or top-dose-only effect, or another doubt; inactive = no such curve, though single readings can be large; an effect the other way counts as inactive or inconclusive. Potency is read from the fitted curve at half-maximal effect.

SMILES | Sfp PPTase inh | HP1b binding inh | JMJD2A Tudor | BAZ2B inh | G9a block
CC(=O)N1CCc2cc(Br)cc(S(=O)(=O)NCc3ccccn3)c21 | 3.9% | -7.5% | 79.4µM* | -31.3% | ?
COc1ccc(CNC(=O)Cc2c(C)c3ccc(O)cc3oc2=O)cc1 | . | 29.8% | 0.0% | -1.6% | 3.9%[59 µM]
CC(=O)c1ccc(N2Cc3ccccc3/C2=N\C(=O)Nc2ccccc2)cc1 | 0.6% | 22.4% | -17.5% | 10.8% | 8.9%
COc1ccc(-c2csc(NC(=O)c3ccccc3NS(=O)(=O)c3ccc(C)cc3)n2)cc1 | 5.4% | ? | ? | 35.5µM* | ?
O=C1C2=C(Nc3ccccc3SC2c2c(F)cccc2Cl)c2ccccc21 (configuration not stated) | . | ? | 12.6µM* | . | ?
O=C(CN1CCCC1c1cccs1)Nc1cccc(S(=O)(=O)N2CCCC2)c1 (configuration not stated) | . | 26.2% | -18.8% | 1.0% | 14.5%[12.7 µM]
CC(=O)Nc1nnc(-c2c(-c3ccccc3Cl)noc2C)o1 | 9.9% | 15.4% | 17.8µM* | ? | -37.4%
Cc1cnc(N2C(=O)c3ccc([N+](=O)[O-])cc3C2=O)s1 | -3.6% | -2.8% | ? | -19.9% | 56.2µM*
O=C(CNCc1ccco1)Nc1ccc(N2CCCCCC2)cc1 | -22.1% | 39.8µM* | 20µM* | 28.2µM* | 8.91µM*
COCCNc1nc(-c2ccccc2OC)nc2ccccc12 | -15.6% | . | . | . | 3.9%[0.501 µM]
CC(C)(C)NC(=O)C(=O)NN=C1CCCCCCCCCCC1 | 79.4µM* | 18.3% | -21.3% | 8.4% | 89.0%[59 µM]
COCCOc1ccc(C(F)(F)F)cc1NC(=O)Cc1ccc(S(=O)(=O)N2CCOCC2)s1 | . | 23.7% | -17.9% | -4.6% | -4.4%[0.501 µM]
CCOc1ccc(C(=O)CCN2CCCCCC2)cc1 | ? | 27.5% | -9.4% | 0.2% | 5.01µM*
Cc1ccc([N+](=O)[O-])c2c1C(N1CCCC1)C(C)(C)O2 (configuration not stated) | 1.3% | 6.6% | -31.0% | ? | 11.2µM*
Cc1ccc(Cl)cc1NC(=O)CN1C=NS(=O)(=O)c2ccccc21 | . | 7.8% | -10.0% | -0.1% | 2.7%[59 µM]
CC(C)(CNC(=O)C1CCN(S(=O)(=O)c2cc([N+](=O)[O-])ccc2Cl)CC1)N1CCOCC1 | . | 16.7% | -15.1% | 4.6% | ?
COc1ccc(NC(=O)N2CCC3(CC2)CCN(C(=O)c2cc(C(F)(F)F)cc(C(F)(F)F)c2)CC3)cc1 | 24.5% | . | . | . | -4.8%[12.7 µM]
COc1ccc(NC(=O)c2c(NC(=O)CNCC(C)C)sc3c2CCC3)c(OC)c1 | ? | 19.5% | -14.4% | 1.3% | .
O=C(Cc1ccc(Cl)c(Cl)c1)Nc1ccccc1N1CCOCC1 | -2.9% | 53.8% | 11.7% | . | 79.4µM*
Cn1c2c(c(=O)[nH]c1=O)C(c1ccc(O)cc1)C1=C(N2)c2ccccc2C1=O (configuration not stated) | -21.8% | 35.5µM* | 50.1µM* | 2.0% | 35.5µM*
CC(C)=CCc1c(O)cc2c(c1O)C(=O)CC(c1ccccc1)O2 (configuration not stated) | . | 29.9% | -19.0% | . | .
O=C(CN1CCN(S(=O)(=O)c2ccc(Br)cc2)CC1)c1ccc(O)c(O)c1 | 79.4µM* | 37.3% | 7.0% | ? | 10µM*
O=C(Nc1nccs1)c1ccc(-c2ccc(F)c(Cl)c2)o1 | ? | 16.2% | -19.9% | ? | .
CCOC(=O)c1coc(CNC(=O)c2c(C)oc3c2CCCC3)c1 | -1.4% | -0.5% | -26.5% | ? | 56.2µM*
O=S(=O)(c1ccc(N2CCOCC2)cc1)N1CCOCC1 | 6.8% | 21.7% | -14.2% | 5.9% | 11.3%[59 µM]
N#Cc1ccc(C(=O)OCC(=O)N2CCCCCC2)cc1 | . | 6.8% | -9.8% | 0.0% | 22.4µM*
NC(=O)C1CCN(CC(=O)Nc2cc(S(=O)(=O)N3CCOCC3)ccc2N2CCCC2)CC1 | . | 19.7% | -7.4% | -1.4% | 20µM*
O=C(NCC(c1ccco1)N1CCc2ccccc2C1)c1ccccc1 (configuration not stated) | . | 26.4% | -17.1% | 0.0% | 7.2%
COc1ccc(/C(O)=C/C(=O)C(=O)NNC(=O)C(O)(c2ccccc2)c2ccccc2)cc1 | 8.3% | 19.3% | 79.4µM* | -36.8% | -17.9%
CC[C@H](C)[C@H](NC(=O)[C@H](Cc1ccccc1)NC(=O)[C@H](CCC(=O)O)NC(=O)[C@H](CCCCN)NC(=O)[C@H](C)NC(=O)[C@H](C)NC(=O)[C@H](CCC(N)=O)NC(=O)CNC(=O)[C@H](CCC(=O)O)NC(=O)[C@H](CC(C)C)NC(=O)[C@H](Cc1ccc(O)cc1)NC(=O)[C@H](CO)NC(=O)[C@H](CO)NC(=O)[C@@H](NC(=O)[C@H](CC(=O)O)NC(=O)[C@H](CO)NC(=O)[C@@H](NC(=O)[C@H](Cc1ccccc1)NC(=O)[C@@H](NC(=O)CNC(=O)[C@H](CCC(=O)O)NC(=O)[C@H](C)NC(=O)[C@@H](N)Cc1cnc[nH]1)[C@@H](C)O)[C@@H](C)O)C(C)C)C(=O)N[C@@H](C)C(=O)N[C@@H](Cc1c[nH]c2ccccc12)C(=O)N[C@@H](CC(C)C)C(=O)N[C@H](C(=O)N[C@@H](CCCCN)C(N)=O)C(C)C | 3.5% | . | . | . | .
